Laboratory results taken from PubChem BioAssay (Tox21).
Records with an inconclusive call do not appear. Calls of active or inactive are those of the source. Unless noted, the call rests on the fitted dose curve.

Legend:
[1] = Nuclear factor erythroid 2-related factor 2/antioxidant responsive element (Nrf2/ARE) small molecule agonists: qHTS cell viability counter screen in human keratinocytes (AID 1919968; active means well fitted curve in the direction sought with a large enough effect in the repeat runs; an effect the other way counts as inactive or inconclusive; further: nearly all actives have a fitted effect of over 55% in size)
Summary of the method: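 Seed 1,500 KeratinoSens cells per well, then incubate 5 h at 37 C/5% CO2. Add compounds in DMSO and incubate 23 h. Add CellTiter-Fluor, wait 1 h and read fluorescence.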

[2] = Nuclear factor erythroid 2-related factor 2/antioxidant responsive element (Nrf2/ARE) small molecule agonists: luciferase reporter gene qHTS assay in human keratinocytes (AID 1919969); further: nearly all actives have a fitted effect of over 35% in size
[3] = biological target: Gonadotropin-releasing hormone receptor (Homo sapiens) (UniProt P30968); assay: Human gonadotropin-releasing hormone receptor (GnRHR) small molecule agonists, calcium flux assay in GnRHR-HEK293 cells (AID 1920063); further: nearly all actives have a fitted effect of over 35% in size
Summary of the method: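 Cells: HEK293 stably expressing human GnRHR. Steps: overnight (18 h) culture, 1 h calcium dye loading at 37 C, compound addition, kinetic fluorescence read at 480/540 nm. Each compound tested at 15 concentrations in triplicate.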

[4] = biological target: KiSS-1 receptor (Homo sapiens) (UniProt Q969F8); assay: Human kisspeptin (KISS1R) small molecule agonists, calcium flux assay in KISS1R-HEK293 cells (AID 1920064; active means well fitted curve in the direction sought with a large enough effect in the repeat runs; an effect the other way counts as inactive or inconclusive)
Summary of the method: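 Cells plated and incubated 18 h; dye added, 1 h at 37 C; compounds in DMSO pinned in; signal read at 480/540 nm every second for 3 min. Each compound tested at 15 concentrations in triplicate.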

[5] = G protein-coupled receptor (GPCR) small molecule agonists, calcium flux assay: HEK293 wild type cell line counter screen (AID 1920065)
Summary of the method: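 Counter-screen of the Tox21 10K library for non-specific calcium release: dye-loaded cells received compounds in DMSO and were monitored by kinetic fluorescence (480/540 nm, 3 min). Fifteen concentrations, run in triplicate.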

[6] = p53 small molecule agonists, cell-based qHTS assay with human liver microsomes (AID 1963577);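 further: p53 response element beta-lactamase reporter cells with liver microsomes plus NADPH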
Summary of the method: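 16 h, 37 C exposure of p53RE-bla cells to compounds with human liver microsomes and NADPH (0.5 mg/mL final each); detection via LiveBLAzer mixture, 2 h dark at room temperature.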

[7] = p53 small molecule agonists, cell-based qHTS assay with rat liver microsomes (AID 1963578)
Summary of the method: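 With rat liver microsomes and NADPH present (0.5 mg/mL final each), p53RE-bla cells are treated with compound for 16 h at 37 C. LiveBLAzer detection mixture is then applied for 2 h at room temperature in the dark.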

[8] = p53 small molecule agonists, cell-based qHTS assay with human liver microsomes: qHTS cell viability counter screen (AID 1963579); further: nearly all actives have a fitted effect of over 45% in size
Summary of the method: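 In this multiplexed counter screen, the reporter plates were subsequently treated with CellTiter-Glo so that cell viability, reflected by luminescence, could be recorded for p53RE-bla cells dosed 16 h with compounds under microsomal activation (HLM and NADPH).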

[9] = p53 small molecule agonists, cell-based qHTS assay with rat liver microsomes: qHTS cell viability counter screen (AID 1963580); further: nearly all actives have a fitted effect of over 45% in size
Summary of the method: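 HCT-116 p53RE-bla, 4,000 cells/well, 5 h pre-incubation; cpd + rat liver microsomes 0.5 mg/mL + NADPH 0.5 mg/mL (final); 16 h, 37 C; CellTiter-Glo, 30 min RT; luminescence.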

[10] = p53 small molecule agonists, cell-based qHTS assay: qHTS cell viability counter screen (AID 1963581); further: nearly all actives have a fitted effect of over 45% in size
Summary of the method: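 Cells: HCT-116 with p53 response element-driven beta-lactamase. Treatment: 16 h, 37 C, compounds in DMSO. Read: CellTiter-Glo luminescence after 30 min RT.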

[11] = p53 small molecule agonists, cell-based qHTS assay (AID 1963582; active means well fitted activation curve with a large enough effect in the signal ratio in the repeat runs, not every such curve was filed as active; the % refers to the signal ratio)
Summary of the method: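 Quantitative HTS in p53RE-bla cells: after a 5 h settling period, compounds delivered in DMSO were left on cells for 16 h at 37 C, and reporter induction was measured as fluorescence following 2 h substrate loading.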

[12] = biological target: 5-hydroxytryptamine receptor 2A (Homo sapiens) (UniProt P28223); assay: 5-hydroxytryptamine receptor 2A (HTR2A) small molecule antagonists, cell-based qHTS assay (AID 1963586); further: nearly all actives have a fitted effect of over 45% in size
Summary of the method: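 Antagonist-mode intracellular calcium assay: DOI (4 nM) added after 5 min compound pre-incubation at room temperature to dye-loaded HTR2A-CHO cells. Fluorescence followed for 3 min, sampled every second.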

[13] = biological target: 5-hydroxytryptamine receptor 2A (Homo sapiens) (UniProt P28223); assay: 5-hydroxytryptamine receptor 2A (HTR2A) small molecule agonists, cell-based qHTS assay (AID 1963587); further: nearly all actives have a fitted effect of over 30% in size
Summary of the method: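 Kinetic calcium-flux fluorescence (2 min, 1 sec intervals) after compound addition in agonist mode. HTR2A-CHO cells were cultured 18 h, then dye-loaded 1 h at 37 C.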

[14] = biological target: Muscarinic acetylcholine receptor M1 (Homo sapiens) (UniProt P11229); assay: Cholinergic receptor muscarinic 1 (CHRM1) small molecule antagonists, cell-based qHTS assay (AID 1963588); further: nearly all actives have a fitted effect of over 40% in size
Summary of the method: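 CHRM1-CHO calcium-flux assay, antagonist mode. Cells were seeded 18 h, dye-loaded 1 h at 37 C and given compound for 5 min at RT, then acetylcholine was added at 50nM. FDSS fluorescence was read 3 min; 15 concentrations, three runs.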

[15] = biological target: Muscarinic acetylcholine receptor M1 (Homo sapiens) (UniProt P11229); assay: Cholinergic receptor muscarinic 1 (CHRM1) small molecule agonists, cell-based qHTS assay (AID 1963589); further: nearly all actives have a fitted effect of over 35% in size
Summary of the method: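 Agonist-mode qHTS in CHO cells stably carrying human muscarinic M1. Intracellular calcium is tracked by fluorescence every second after compound transfer; each compound runs at 15 concentrations in three independent runs.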

[16] = cAMP Responsive Elements (CRE) small molecule agonists, cell-based qHTS assay (AID 1963590)
Summary of the method: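 Agonist mode qHTS in CRE-bla HEK 293T cells: compounds dosed from DMSO for 3 h at 37 C/5% CO2, followed by LiveBLAzer B/G FRET substrate for 2 h at room temperature.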

[17] = cAMP Responsive Elements (CRE) small molecule antagonists, cell-based qHTS assay (AID 1963591; active means well fitted inhibition curve with a large enough effect in the signal ratio in the repeat runs, not every such curve was filed as active; the % refers to the signal ratio)
Summary of the method: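 Antagonist mode: test compounds are co-incubated with the adenylyl cyclase activator NKH477 (0.25 uM final) on CRE-bla HEK293T cells for 3 h at 37 °C, followed by LiveBLAzer substrate loading.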

[18] = biological target: Beta-2 adrenergic receptor (Homo sapiens) (UniProt P07550); assay: Adrenergic beta2 receptor (ADRB2) small molecule antagonists, cell-based qHTS assay (AID 1963592); further: series mostly up to about 92 µM; nearly all actives have a fitted effect of over 50% in size
Summary of the method: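 Cells (CHO, stable ADRB2 overexpression) incubated 18-20hr at 37C; compounds added from DMSO; agonist mix (1nM isoproterenol, 100uM IBMX, 25uM Ro-20-1724) added; 0.5hr RT; d2-cAMP and anti-cAMP-cryptate added; 1hr RT; 665/615 nm read.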

[19] = biological target: D(2) dopamine receptor (Homo sapiens) (UniProt P14416); assay: Dopamine D2 receptor (DRD2) small molecule agonists, cell-based qHTS assay (AID 1963594); further: nearly all actives have a fitted effect of over 35% in size
Summary of the method: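 cAMP accumulation in DRD2-HEK293 cells measured by HTRF after 1 h detection; compounds added 10 min before NKH477 (200nM […]) forskolin-analogue stimulation, 30 min at room temperature, with Ro20-1724 present at 0.1 mM final.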

[20] = biological target: D(2) dopamine receptor (Homo sapiens) (UniProt P14416); assay: Dopamine D2 receptor (DRD2) small molecule antagonists, cell-based qHTS assay (AID 1963595; active means well fitted inhibition curve with a large enough effect in the signal ratio in the repeat runs, with a control signal flat; the % refers to the signal ratio)
Summary of the method: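 Antagonism was scored as restored cAMP in HEK293-DRD2 cells. These cells were stimulated with 200 nM NKH477 and 12 nM quinpirole for 30 min at room temperature, in the presence of 0.1 mM Ro20-1724.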

Measured: Potency

Chain of 5-hydroxytryptamine receptor 2A (Homo sapiens) (P28223 whole entry, looked up): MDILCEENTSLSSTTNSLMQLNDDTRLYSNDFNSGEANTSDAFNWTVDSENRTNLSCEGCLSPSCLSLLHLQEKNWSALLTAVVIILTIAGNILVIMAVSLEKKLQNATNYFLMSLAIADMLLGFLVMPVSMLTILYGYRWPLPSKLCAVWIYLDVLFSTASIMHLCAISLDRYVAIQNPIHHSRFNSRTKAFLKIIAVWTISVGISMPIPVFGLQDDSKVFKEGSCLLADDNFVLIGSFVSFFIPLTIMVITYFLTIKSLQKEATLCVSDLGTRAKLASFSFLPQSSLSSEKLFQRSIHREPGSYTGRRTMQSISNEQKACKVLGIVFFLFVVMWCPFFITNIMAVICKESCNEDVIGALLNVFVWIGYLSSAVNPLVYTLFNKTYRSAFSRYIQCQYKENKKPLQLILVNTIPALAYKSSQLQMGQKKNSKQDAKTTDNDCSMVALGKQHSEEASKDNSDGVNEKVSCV
Chain of Gonadotropin-releasing hormone receptor (Homo sapiens) (P30968 whole entry, looked up): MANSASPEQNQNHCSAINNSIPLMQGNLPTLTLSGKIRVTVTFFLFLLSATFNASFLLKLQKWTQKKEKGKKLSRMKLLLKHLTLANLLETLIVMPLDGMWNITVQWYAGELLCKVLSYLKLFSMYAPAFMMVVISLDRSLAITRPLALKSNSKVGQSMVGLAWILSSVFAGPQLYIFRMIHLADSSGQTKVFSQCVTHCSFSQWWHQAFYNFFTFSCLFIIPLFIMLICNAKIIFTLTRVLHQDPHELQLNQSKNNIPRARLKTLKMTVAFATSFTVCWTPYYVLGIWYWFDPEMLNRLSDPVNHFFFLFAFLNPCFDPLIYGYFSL
Chain of Beta-2 adrenergic receptor (Homo sapiens) (P07550 whole entry, looked up): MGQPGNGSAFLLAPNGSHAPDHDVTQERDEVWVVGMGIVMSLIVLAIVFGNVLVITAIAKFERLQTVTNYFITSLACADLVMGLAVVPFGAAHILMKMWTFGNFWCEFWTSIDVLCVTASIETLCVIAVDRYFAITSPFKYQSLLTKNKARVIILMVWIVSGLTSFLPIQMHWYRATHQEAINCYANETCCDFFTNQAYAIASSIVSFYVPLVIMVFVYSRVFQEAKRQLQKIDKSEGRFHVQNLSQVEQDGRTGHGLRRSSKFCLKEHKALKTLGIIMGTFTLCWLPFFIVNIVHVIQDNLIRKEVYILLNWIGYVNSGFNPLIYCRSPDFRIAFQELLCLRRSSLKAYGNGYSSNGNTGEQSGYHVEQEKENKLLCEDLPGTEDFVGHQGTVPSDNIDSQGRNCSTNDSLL
Chain of D(2) dopamine receptor (Homo sapiens) (P14416 whole entry, looked up): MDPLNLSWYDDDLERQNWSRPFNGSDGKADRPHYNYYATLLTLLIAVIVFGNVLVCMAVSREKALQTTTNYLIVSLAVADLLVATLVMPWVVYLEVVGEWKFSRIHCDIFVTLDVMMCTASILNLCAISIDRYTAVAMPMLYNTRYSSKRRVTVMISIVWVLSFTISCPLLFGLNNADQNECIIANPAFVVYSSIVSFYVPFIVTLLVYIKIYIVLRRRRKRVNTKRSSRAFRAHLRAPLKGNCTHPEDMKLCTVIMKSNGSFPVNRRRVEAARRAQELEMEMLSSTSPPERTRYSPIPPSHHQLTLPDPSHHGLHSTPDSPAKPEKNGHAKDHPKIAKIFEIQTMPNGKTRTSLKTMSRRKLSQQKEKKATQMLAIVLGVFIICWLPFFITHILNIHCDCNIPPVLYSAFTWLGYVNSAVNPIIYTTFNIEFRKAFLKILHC
Chain of KiSS-1 receptor (Homo sapiens) (Q969F8 whole entry, looked up): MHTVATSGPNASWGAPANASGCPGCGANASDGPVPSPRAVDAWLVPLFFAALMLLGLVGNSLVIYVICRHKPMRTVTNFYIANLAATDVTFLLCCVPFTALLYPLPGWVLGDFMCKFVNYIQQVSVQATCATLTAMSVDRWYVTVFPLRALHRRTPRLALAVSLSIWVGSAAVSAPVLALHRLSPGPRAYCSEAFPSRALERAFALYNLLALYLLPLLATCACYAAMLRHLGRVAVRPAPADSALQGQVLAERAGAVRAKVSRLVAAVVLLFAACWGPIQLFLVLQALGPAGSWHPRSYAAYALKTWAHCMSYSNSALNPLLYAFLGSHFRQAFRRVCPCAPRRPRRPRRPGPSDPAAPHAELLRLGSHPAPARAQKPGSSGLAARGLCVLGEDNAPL
Chain of Muscarinic acetylcholine receptor M1 (Homo sapiens) (P11229 whole entry, looked up): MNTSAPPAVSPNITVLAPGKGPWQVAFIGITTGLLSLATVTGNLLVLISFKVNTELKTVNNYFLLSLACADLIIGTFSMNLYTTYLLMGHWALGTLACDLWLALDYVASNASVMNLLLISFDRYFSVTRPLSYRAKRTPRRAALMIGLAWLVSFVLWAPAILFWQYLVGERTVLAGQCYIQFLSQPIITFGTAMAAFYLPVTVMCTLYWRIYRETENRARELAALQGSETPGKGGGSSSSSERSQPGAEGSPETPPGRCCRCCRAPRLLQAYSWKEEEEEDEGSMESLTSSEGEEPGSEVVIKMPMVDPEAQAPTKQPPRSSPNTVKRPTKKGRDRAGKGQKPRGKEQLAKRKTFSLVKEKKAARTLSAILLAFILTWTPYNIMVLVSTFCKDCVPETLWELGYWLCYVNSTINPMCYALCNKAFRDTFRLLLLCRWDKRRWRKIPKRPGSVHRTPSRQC

Cl/C=C/CCl
inactive: [1] | [2] | [3] | [4] | [5] | [6] | [7] | [8] | [9] | [10] | [11] | [12] | [13] | [14] | [15] | [16] | [17] | [18] | [19] | [20]

O=C(O)COc1ccccc1
inactive: [1] | [2] | [3] | [4] | [5] | [6] | [7] | [8] | [9] | [10] | [11] | [12] | [13] | [14] | [15] | [16] | [17] | [18] | [19] | [20]

CC(C)N1C(=O)c2ccccc2NS1(=O)=O
inactive: [1] | [2] | [3] | [4] | [5] | [6] | [7] | [8] | [9] | [10] | [11] | [12] | [13] | [14] | [15] | [16] | [17] | [18] | [19] | [20]

Brc1ccc(Br)cc1
inactive: [1] | [2] | [3] | [4] | [5] | [6] | [7] | [8] | [9] | [10] | [11] | [12] | [13] | [14] | [15] | [16] | [17] | [18] | [19] | [20]

CCC1(c2ccccc2)CCC(=O)NC1=O (stereo not given)
inactive: [1] | [2] | [3] | [4] | [5] | [6] | [7] | [8] | [9] | [10] | [11] | [12] | [13] | [14] | [15] | [16] | [17] | [18] | [19] | [20]
